Test results published in ChEMBL document CHEMBL3433997, “St. Jude Leishmania screening dataset” (2016).

What was measured:
Format in all cases: functional
[1] = target: Solute carrier family 2, facilitated glucose transporter member 1 (Homo sapiens) (UniProt P11166); test: ST_JUDE_LEISH: Cytotoxicity at 2uM final concentration against transgenic Leishmania Mexicana promastigotes LmGLUT1 that are glucose transport deficient and complemented with the human glucose transporter GLUT1. Activity is measured by DNA content using SYBR green in vitro
[2] = target: Hexose transporter 1 (Plasmodium falciparum) (UniProt O97467); test: ST_JUDE_LEISH: Cytotoxicity at 2uM final concentration against transgenic Leishmania Mexicana promastigotes LmPfHT that are glucose transport deficient and complemented with the Plasmodium falciparum hexose transporter. Activity is measured by DNA content using SYBR green in vitro
[3] = target: Glucose transporter (Leishmania mexicana) (UniProt O61059); test: ST_JUDE_LEISH: Cytotoxicity at 2uM final concentration against transgenic Leishmania Mexicana promastigotes LmGT2 that are glucose transport deficient and complemented with the L. Mexicana glucose transporter 2. Activity is measured by DNA content using SYBR green in vitro

Chain of Solute carrier family 2, facilitated glucose transporter member 1 (Homo sapiens) (P11166 whole entry): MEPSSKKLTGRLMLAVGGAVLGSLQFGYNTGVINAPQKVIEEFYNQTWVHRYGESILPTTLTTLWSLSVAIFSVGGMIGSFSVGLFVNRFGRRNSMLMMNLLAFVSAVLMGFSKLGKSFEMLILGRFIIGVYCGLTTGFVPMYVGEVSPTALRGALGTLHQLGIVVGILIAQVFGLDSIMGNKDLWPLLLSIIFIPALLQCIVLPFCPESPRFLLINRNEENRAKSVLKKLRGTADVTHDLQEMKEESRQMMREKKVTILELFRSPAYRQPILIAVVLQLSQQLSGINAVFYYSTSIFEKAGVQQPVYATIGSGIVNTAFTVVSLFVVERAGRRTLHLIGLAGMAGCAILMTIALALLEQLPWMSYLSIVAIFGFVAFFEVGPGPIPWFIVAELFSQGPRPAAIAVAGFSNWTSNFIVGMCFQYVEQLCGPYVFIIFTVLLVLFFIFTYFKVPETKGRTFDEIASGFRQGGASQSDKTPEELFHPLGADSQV

Compound | inhibition [1] | inhibition [2] | inhibition [3]
COc1c(C2CCN(CCCCNC(=O)c3oc(-c4ccc(Cl)cc4)cc3CO)CC2)ccc2c1CCCC2 | 1.58% | 1.81% | 3.08%
Cc1cc(-c2cccc(CNC3CCCC3)c2)ccc1S(=O)(=O)NCCN1CCCC1 | 5% | 3.43% | 6.24%
COc1ccc(CNC(=O)Nc2cc3cc(-c4ccc(CN(C)C)cc4)ccc3n3c(C)nnc23)cc1 | 4.84% | 2.93% | 3.32%
O=C1CSc2ccc(CNC3CCN(CCc4c(F)cnc5ccc(F)cc45)CC3)nc2N1 | -2.82% | 0.21% | -1.74%
O=C(NCc1cccs1)[C@H](Cc1ccccc1)Nc1ccnc(NCCc2ccccc2)n1 | -0.12% | -1.06% | -0.38%
COc1ccc2nccc([C@@H](O)CN3CCC(NCc4[nH]c5ccccc5c4F)CC3)c2c1 | 9.88% | 9.58% | 1.18%
FC(F)(F)c1ccc2[nH]c(-c3ccc(-c4ccc(CN5CCN(c6ccncc6)CC5)cc4)cc3)nc2c1 | 77.4% | 85.7% | 69%
C[C@H](NC(=O)c1c(OC2CN(C(c3ccccc3)c3ccccc3)C2)c(-c2ccccc2)nc2ccccc12)C1CCCCC1 | 2.01% | 0.08% | 0.33%
COc1ccc(-c2cccc(NC(=O)c3ccc(C#N)cc3)c2)cc1CN(C)CCN(C)C | 2.8% | 2.9% | 0.41%
O=C(Nc1ccc([N+](=O)[O-])cc1Cl)c1cc(Br)cc(Cc2ccccc2)c1O | 3.27% | 3.32% | 2.81%
CC1c2cccc(O)c2CCN1CCc1ccc(Cl)c(Cl)c1 (configuration not stated) | 12.5% | 7.34% | 5.5%
Cc1cc(=O)c(-c2ccc(Oc3ccc(OC(F)(F)F)cc3)cc2)c(C)[nH]1 | -0.98% | -0.47% | -1.38%
Cc1c(Cc2ccccc2Br)cnc2nc(N)nc(N)c12 | 9.6% | 30.2% | 14.2%
O=C(CSc1nc(-c2ccccc2Cl)ns1)Nc1ccc2c(c1)OCO2 | -0.52% | -0.45% | -1.67%
COc1ccc2c(c1CNCCCCCCNCc1c(OC)ccc3c1CCCC3)CCCC2 | 11.1% | 8.33% | 7.55%
COc1ccc2nccc(N3CCN(CCNCc4ccc5c(n4)NC(=O)CO5)CC3)c2n1 | 11.2% | 9.11% | 10.1%
O=C(/C=C/c1ccc(Cl)c(Cl)c1)NCCCCCN1CCCC(CCCNC(=O)Nc2ccc(C(F)(F)F)cc2)C1 (configuration not stated) | 11.3% | 9.28% | 5.82%
Oc1ccc(CCNc2nc(NCCOc3cccc4ccccc34)nc(N3CCNCC3)n2)cc1 | 3.36% | 0.4% | 2.56%
CN1CCN(c2ccc(Nc3nc(N)c4ccn(C5CCC5)c4n3)cc2)CC1 | 4.19% | 4.27% | 2.97%
Cc1cc(NCc2ccccc2)nc2cc(O)ccc12 | 8.52% | 13.2% | 7.14%
O=C(Nc1ccc(-c2ccccc2)cc1)Nc1cccc(Cn2nc(Cl)c(N3CCCNCC3)cc2=O)c1 | 3.71% | 0.49% | 0.24%
CCCOc1cc(OCCC)cc(-c2cc(=O)c3ccccc3[nH]2)c1 | 0.94% | 6.37% | 3.56%
CC(C)CCNc1nc(NCCc2ccccc2)c2cc(O)ccc2n1 | 7.05% | 3.99% | -2.18%
CCc1ccccc1N1CCN(CCCC(=O)c2ccc(NC(=O)c3cc(Cl)cc(Cl)c3)cc2)CC1 | 3.17% | 4.43% | 3.44%
Cc1noc(-c2ccc3c(c2)CCN(CCC2CCC(NC(=O)/C=C/c4cccc(Cl)c4)CC2)CC3)n1 (configuration not stated) | 1.02% | 0% | 0.68%

Compound | inhibition [1] | inhibition [2] | inhibition [3]
O=C(Nc1n[nH]c2nc(-c3ccco3)c(Br)cc12)c1ccc(CN2CCCC2)cc1 | 1.9% | 3.71% | 3.01%
CCCN(CCC)C(C)CCC(C)Nc1c2ccc(Cl)cc2nc2ccc(OC)cc12 (configuration not stated) | 1.91% | 2.78% | 2.82%
O=C(NC(Cc1ccccc1)C(=O)O)c1cc(=O)c2ccccc2o1 (configuration not stated) | 0.32% | 1.17% | 0.99%
CCCCc1cc(NC2CCN(C)CC2)nc(Nc2ccccc2)n1 | 10.5% | 8.07% | 8.76%
Cc1c(-c2ccc3c(c2)C(NCCCN2CCCCC2)CC3)cnc(N)c1C (configuration not stated) | 0.7% | 0.89% | 2.57%
COc1ccc2nccc([C@@H](O)CN3CCC(NCc4cc5c(cc4F)SCC(=O)N5)CC3)c2n1 | 9.08% | 7.72% | 8.6%
Cc1cc(O)c(-c2ccc(OCc3ccc(Cl)cc3)cc2)c(C)n1 | 0.84% | 0.22% | -0.29%
COc1ccc2c(CNCCCCCCNCc3c(OC)ccc4cc(OC)ccc34)c(OC)ccc2c1 | 109% | 107% | 112%
CC(CON1C(N)=NC(N)=NC1(C)C)Cc1ccc(Cl)cc1Cl (configuration not stated) | -0.6% | -1.29% | -0.29%
CCOc1cc(C(=O)N[C@@H](Cc2ccccc2)[C@H](O)CNCc2cccc(OC)c2)cc(N2CCCCS2(=O)=O)c1 | 5.4% | 5.25% | 3.08%
CC(C)(C)c1ccc(N2C(N)=NC(N)=NC2(C)C)cc1Cl | 9.03% | 7.39% | 5.67%
Cc1ccccc1CNc1noc(-c2c(-c3ccccc3)noc2C)n1 | -2.97% | 2.16% | 6.28%
Fc1ccc2ncc(Cl)c(CCN3CCC(NCc4cc5c(cn4)OCCO5)CC3)c2c1 | 11% | 11.7% | -0.41%
CCN(CC)/C(=N/C(=N)NCc1ccc(Cl)cc1)NCCCCCCN/C(=N\C(=N)NCc1ccc(Cl)cc1)N(CC)CC | 9.05% | 8.96% | 8.12%
O=C(Nc1cc(F)cc(F)c1)N1CCOC(CCN2CCC3(CCc4ccccc43)CC2)(c2ccc(Cl)c(Cl)c2)C1 (configuration not stated) | 3.28% | 3.01% | 1.78%
Nc1nc(N)c2c(ccc3c2ccn3CCCCO)n1 | 5.49% | 7.01% | 6.28%
CC1CNC(c2ccc(NC(=O)c3ccc(C(=O)Nc4ccc(C5=NC(C)CN5)cc4)cc3)cc2)=N1 (configuration not stated) | 8.16% | 7.31% | 0.91%
Cc1cc(C)c2cc(CNCCCNc3nc4ccccc4[nH]3)[nH]c2c1 | 1.11% | 0.15% | 2.91%
FC(F)(F)c1ccc2[nH]ccc(=NN=Cc3ccccc3)c2c1 | 1.45% | -0.56% | 0.98%
FC(F)(F)c1ccc2c(NCCNc3ccnc4cc(C(F)(F)F)ccc34)ccnc2c1 | 2.33% | 0.31% | 0.92%
COc1cc(C(=O)NC2CCN(Cc3ccccc3)CC2)ccc1-c1nc2cc(Cl)c(C)cc2[nH]1 | 10.1% | 9.26% | 5.5%
N#Cc1ccc2c(c1)CCN(CCC1CCC(NC(=O)/C=C/c3ccc(F)c4ccccc34)CC1)CC2 (configuration not stated) | 16.1% | 20.9% | 11.4%
Cc1cc(N[C@@H](CC(C)C)C(=O)NCCc2ccccc2)nc(NCc2ccccc2C)n1 | 2.23% | 4.73% | -0.21%
Cc1noc(C)c1S(=O)(=O)N(C)Cc1ccc(-c2ccc(Cl)cc2)o1 | 1.57% | 1.24% | -2.43%
NC1CCN(Cc2ccc(-c3cccc(-c4nc5ccccc5[nH]4)c3)cc2)C1 (configuration not stated) | 5.49% | 5.29% | 5.76%

Compound | inhibition [1] | inhibition [2] | inhibition [3]
Cc1cccc(Cl)c1S(=O)(=O)Nc1cccc(CCN2CCC(N3CCCCC3)CC2)c1 | -0.03% | -0.24% | -2.34%
O=C(/C=C/c1ccc(Cl)c(Cl)c1)NCCCCCCN1CCN(C(=O)Nc2ccc(Cl)c(Cl)c2)CC1 | 2.42% | 2.46% | 4.14%
Cc1[nH]c(C)c(-c2ccc(Oc3ccc(F)cc3)cc2)c(=O)c1Cl | 4.38% | 4.42% | 3.79%
COc1ccc2nc(N(CCCn3ccnc3)C(=O)C=Cc3cccs3)sc2c1 | 3.73% | 3.16% | -2.84%
Cc1cc(Nc2ccc(C)c(Cl)c2)n2ncnc2n1 | -2.06% | -1.7% | -4.9%
CCn1c(-c2nc(-c3ccc4c(c3)OCO4)cnc2N)nc2cnccc21 | 19.7% | 12.4% | 13.5%
N=C(N)NC(=O)Nc1ccc(Cl)c([N+](=O)[O-])c1 | 0.49% | 0.63% | 0.37%
Oc1ccc(CCNCCCCCNCCCc2ccc(Cl)cc2)cc1O | 2.04% | -0.25% | 2.06%
COc1ccc(NC(=O)/C=C/c2ccccc2Cl)cc1OCCN1CCC(N2CCCC2)CC1 | 2.99% | 3.87% | 4.44%
Fc1ccccc1C=NN=c1cc[nH]c2ccccc12 | 4.61% | 4.39% | 4.15%
COc1ccc(-c2cccc(NC(=O)c3cccc(Cl)c3)c2)cc1CN(C)CCN(C)C | 1.29% | 0.75% | -1.29%
N=C(N)NN=Cc1cc2ccccc2c2ccccc12 | 8.49% | 9.7% | 4.16%
COc1ccc(-c2ccc(NC(=O)c3cccc(C#N)c3)cc2)cc1CN1CCC(O)CC1 | -0.68% | -0.84% | 2.05%
O=C(Nc1ccc(OC2CCN(Cc3ccc(F)cc3)CC2)c(Cl)c1)c1ccc(F)cc1 | 2.58% | 3.52% | 7.21%
Cc1ccc(NC(=O)c2cccc(C#N)c2)cc1-c1ccc(C(=O)Nc2ccncc2)cc1 | 7.71% | 9.75% | 4.44%
Cc1nc2ccc3nc(NC(=O)c4ccno4)sc3c2s1 | 1.74% | 1.13% | -1.31%
COc1cc(Nc2nccc(N3CCC(NC(=O)c4cccc(C#N)c4)C3)n2)cc(OC)c1OC (configuration not stated) | 1.3% | 1.35% | 0.79%
Clc1ccc(-c2nc3cc(-c4ccc5nc(-c6ccc(Cl)cc6)[nH]c5c4)ccc3[nH]2)cc1 | 11.2% | 12.2% | 8.04%
O=C(NC1CCN(Cc2ccccc2)CC1)c1cc(-c2ccncc2)c(-c2ccc(Cl)c(O)c2)o1 | 2.8% | 1.63% | 0.77%
CCCCNC(=N)Nc1ccc(OCCCOc2ccc(NC(=N)NCCCC)cc2)cc1 | -1.92% | -1.63% | 0.01%
COc1ccc(-c2cccc(CNCc3ccc(F)cc3)c2)cc1S(=O)(=O)NCCN1CCCC1 | 7.5% | 8.55% | 6.87%
CS(=O)(=O)c1ccc(-c2cnc(N)c(-c3cccc(CO)c3)c2)cc1 | 3.95% | 3.16% | 4.32%
O=C(NCCCCCN1CCC(c2c[nH]c3ccccc23)CC1)Nc1ccc(I)c(Cl)c1 | 7.04% | 4.76% | 5.92%
O=C(/C=C/c1ccc(Cl)c(Cl)c1)N1CCC(CCN2CCC(c3c[nH]c4ccncc34)CC2)CC1 | 3.03% | 4.39% | 6.65%
